About 83,000 compounds went through this panel and 20% of them were active in at least one assay; those are over-represented in the sample as a whole.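 Growth was measured after 48 h exposure to one concentration of compound in 96-well plates. Values under 10 count as active.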 Activity calls are given as the source filed them.
Columns and labels:
Assay in all cases: NCI-60 one-dose screen, 48 h (100 = growth as untreated, 0 = no growth, -100 = all killed)
Settings in all cases: 10 µM unless noted
[1] = tested on: NCI-H23 lung
[2] = tested on: NCI-H226 lung
[3] = tested on: NCI-H322M lung
[4] = tested on: HOP-62 NSCLC
[5] = tested on: NCI-H460 lung
[6] = tested on: HOP-92 NSCLC
[7] = tested on: NCI-H522 lung
[8] = tested on: A549/ATCC NSCLC
[9] = tested on: 786-0 renal
[10] = tested on: COLO 205 colon
[11] = tested on: DU-145 prostate
[12] = tested on: K-562 leukemia
[13] = tested on: MALME-3M melanoma
[14] = tested on: MDA-MB-231 breast
[15] = tested on: RXF 393 renal
[16] = tested on: SF-268 CNS
[17] = tested on: SF-295 CNS
[18] = tested on: SF-539 CNS
[19] = tested on: UACC-257 melanoma

Measured: growth

Cn1cc(-c2csc(-c3cn(CCCN4CCOCC4)c4ccc(F)cc34)n2)c2cccnc21
inactive: [1] 63.7% | [2] 51.9% | [3] 79% | [4] 71.7% | [5] 41% | [6] 40.8% | [7] 49.5% | [8] 66.1% | [9] 57.4% | [10] 51.3% | [11] 80.3% | [13] 87.4% | [14] 25.1% | [15] 36.1% | [16] 66.6% | [17] 11.2% | [18] 57.6% | [19] 78.5%
active: [12] 0.484%

ClCCn1cnc2c(SCc3ccccc3)ncnc21
inactive: [1] 72.4% | [2] 65.4% | [3] 75.3% | [4] 66.6% | [5] 12.2% | [6] 63.7% | [7] 65.8% | [8] 40% | [9] 64.8% | [10] 52.4% | [11] 63.3% | [12] 40.8% | [13] 57.6% | [14] 75.6% | [15] 87.8% | [16] 67.1% | [17] 37.6% | [18] 37.3% | [19] 62.4%

COc1ccc(C2[C@@H](Cl)C(=O)N2c2cc(OC)c(OC)c(OC)c2)cc1Cl (some centres not stated)
active: [5] 5.19% | [7] -28.7% | [9] 5.5% | [10] -50.2% | [11] 6.13% | [12] 5.8% | [15] -2.33% | [17] 8.96% | [18] 9.09%
inactive: [1] 34.9% | [2] 59.8% | [3] 40% | [4] 21% | [6] 33.6% | [8] 14.8% | [13] 69.1% | [14] 33.5% | [16] 26.1% | [19] 31.5%

COc1cc(/C=C2\C(=O)N(CCCOc3cc(O)c4c(=O)cc(-c5ccccc5)oc4c3)c3ccccc32)cc(OC)c1O
inactive: [1] 87.9% | [2] 94.5% | [3] 89.9% | [4] 71.7% | [5] 89.4% | [6] 72.1% | [7] 36.4% | [8] 74.5% | [9] 92.8% | [10] 82.6% | [11] 86.2% | [12] 21.2% | [13] 78.5% | [14] 97.5% | [15] 91.6% | [16] 78.5% | [17] 101% | [18] 80.7% | [19] 90.9%

COc1ccc(Nc2ncc(I)c(NCCCNC(=O)C3CCC3)n2)cc1
inactive: [7] 52.2% | [11] 16.3% | [12] 25.7% | [13] 41% | [16] 14.7% | [17] 20.8% | [19] 75.3%
active: [1] 8.39% | [2] 5.32% | [3] 6.78% | [4] -21.3% | [5] 8.88% | [6] -7.19% | [8] -37.6% | [9] 9.69% | [10] -59.3% | [14] -45.4% | [15] -84.1% | [18] -34.5%

CCCCC#Cc1c(I)n(C2OC(CO[Si](C)(C)C(C)(C)C)C3OC(C)(C)OC32)c(=O)n(C(=O)c2ccccc2)c1=O (configuration not stated)
inactive: [1] 51.9% | [2] 67.7% | [3] 110% | [4] 94.8% | [5] 68.5% | [7] 71% | [8] 67.7% | [9] 64.1% | [11] 74.7% | [14] 10.1% | [16] 36.8% | [17] 74% | [19] 77.6%
active: [6] -37.6% | [10] -46.9% | [12] 6.35% | [13] 1.91% | [15] -56.8% | [18] 3.54%

CCOC(=O)C1=C(c2ccccc2)N=C2N(c3ccccc3)N=C(C(C)=O)N2C1c1ccc(F)cc1 (configuration not stated)
inactive: [1] 105% | [2] 97.7% | [3] 99.2% | [4] 98.6% | [5] 100% | [6] 93.3% | [7] 97.3% | [8] 101% | [9] 99.6% | [10] 113% | [11] 106% | [12] 96.3% | [13] 97.7% | [14] 98.8% | [15] 75.5% | [16] 99.2% | [17] 98.6% | [18] 101% | [19] 113%

CC(C)CCC[C@@H](C)[C@H]1CC[C@H]2[C@@H]3CC=C4c5sc(Nc6cc(C(F)(F)F)cc(C(F)(F)F)c6)nc5CC[C@]4(C)[C@H]3CC[C@]12C
inactive: [1] 93.4% | [2] 104% | [3] 99.1% | [4] 81.9% | [5] 105% | [6] 79% | [7] 101% | [8] 92.1% | [9] 110% | [10] 99.8% | [11] 104% | [12] 101% | [13] 94.8% | [14] 108% | [15] 107% | [16] 101% | [17] 104% | [18] 98% | [19] 99.2%
